Assay outcomes as filed in PubChem BioAssay.
An excerpt weighted towards active compounds, which were near 18% of everything screened.
LDHA inh: blocks human lactate dehydrogenase A. purified LDHA, NADH/diaphorase-resazurin fluorescence; hits give low values. activity change, % (values are at about 110 or 230 µM). 0.15% of 480,000 active. AID 1347041; in the data active = activity change below about -30%; inconclusive = mostly about -25% to -30%
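Enzyme activity of human lactate dehydrogenase 5 (2 nM; 0.06 mM NADH, 0.2 mM pyruvate, 5 min, RT) is measured via a resazurin/diaphorase fluorescence readout of residual NADH.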
TDP1 cell CPT: DT40-hTDP1 cell growth loss with CPT. chicken DT40 Tdp1-/-;hTDP1 cells + 20 nM CPT, ATP luminescence, 48 h. Potency, µM (series often up to 46.2 µM), actives largely listed as inhibitors. 12% of 420,000 active. AID 686979; also: nearly all actives have a fitted effect of over 55% in size
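Chicken DT40 Tdp1-/- cells stably complemented with human TDP1 were seeded at 400 cells/well in medium containing 20 nM camptothecin, exposed to pin-transferred compounds, and grown at 37 °C for at least 48 hr. Viability was read as ATP luminescence.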
RORgamma inh: ROR gamma (mouse) transcription inhibition; P51450; Drosophila S2 Gal4-RORgamma UAS-luciferase reporter, 20 h; Potency, µM (top dose mostly 53.6 µM), actives largely listed as inhibitors; 5.4% of 310,000 active; AID 2551; also: nearly all actives have a fitted effect of over 60% in size
Target sequence (P51450 whole entry, looked up, the tested form may be a part): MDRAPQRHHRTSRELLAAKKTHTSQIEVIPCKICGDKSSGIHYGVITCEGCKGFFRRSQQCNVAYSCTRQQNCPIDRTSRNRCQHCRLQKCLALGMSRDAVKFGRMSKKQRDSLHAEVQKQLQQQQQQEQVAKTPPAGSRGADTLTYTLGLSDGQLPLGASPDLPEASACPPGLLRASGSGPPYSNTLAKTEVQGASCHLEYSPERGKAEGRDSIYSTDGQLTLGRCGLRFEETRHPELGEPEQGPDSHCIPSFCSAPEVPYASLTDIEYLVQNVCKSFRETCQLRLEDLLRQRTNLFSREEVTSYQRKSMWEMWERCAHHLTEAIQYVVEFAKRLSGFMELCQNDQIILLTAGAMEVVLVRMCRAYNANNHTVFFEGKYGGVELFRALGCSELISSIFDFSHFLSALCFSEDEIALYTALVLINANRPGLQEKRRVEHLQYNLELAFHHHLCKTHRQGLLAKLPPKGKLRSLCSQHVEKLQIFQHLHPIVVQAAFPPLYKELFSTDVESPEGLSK
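Drosophila Schneider cells stably carrying a metallothionein-driven Gal4 DBD–ROR gamma fusion and a UAS-Photinus luciferase reporter were exposed to compound for 1 hr, then induced with copper sulfate (700 uM final) for 20 hr at ambient temperature before luminescence reading.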
DT40 TDP1 no CPT: qHTS for Inhibitors of human tyrosyl-DNA phosphodiesterase 1 (TDP1): qHTS in cells in absence of CPT | DT40 Tdp1-/- hTDP1 cells, no CPT, ATP luminescence, 48 h | Potency, µM (doses to about 46.2 µM), usual class: inhibitors | 15% of 420,000 active | AID 686978, 2013; also: nearly all actives have a fitted effect of over 55% in size
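Camptothecin absent (DMSO only). Human TDP1-complemented DT40 knockout cells, 400 cells/well, 37 °C for minimum 48 hr; ATP measured via CellTiter-Glo, 30 min dark incubation, luminescence.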
VP16 counter: Gal4-VP16 reporter inhibition counter-screen; Drosophila S2 Gal4-VP16 UAS-luciferase, luminescence, 20 h; Potency, µM (titrated, usually from 53.6 µM), hits mostly inhibitors; AID 2546; 3.5% of 310,000 active;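 also: Gal4-VP16 expression switched on by copper sulfate through the metallothionein promoter; nearly all actives have a fitted effect of over 50% in size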
IL1B secr inh: inhibitors of inflammasome signaling (IL-1 beta secretion). activity change, % at 57.5 µM. 4.7% of 360,000 active. THP-1 LPS/ATP IL-1B secretion, AlphaLISA, 16 h; hits give low values; in the data active = activity change below about -50%; inconclusive = mostly about -30% to -49%
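THP-1 cells pretreated 1 hr with compounds (up to 57.5 uM final), then stimulated with LPS (250 ng/mL final) plus ATP (1.25 mM final); secreted IL-1B measured by AlphaLISA after 16 hr, decreased signal indicating inhibition.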
Hits are given with their value; i = inactive; ? = inconclusive; nt = no result given; [ ] = dose if it differs, or a comment. Unless noted, calls follow the shape of the dose curve; as a rule, active = well fitted curve in the direction sought with a large enough effect; inconclusive = small, poorly fitted or top-dose-only effect, or another doubt; inactive = no such curve, though single readings can be large; an effect the other way counts as inactive or inconclusive.

SMILES	LDHA inh	TDP1 cell CPT	RORgamma inh	DT40 TDP1 no CPT	VP16 counter	IL1B secr inh
CCOC(=O)c1ccc(NC(=S)N2CCCC(C(=O)N3CCCC3)C2)cc1 (stereo unspecified)	i	i	i	i	i	i
CCCCC1CCC(C(=O)NNC(=O)c2ccc(Cl)cc2)CC1 (stereo unspecified)	i	nt	nt	nt	nt	nt
COc1ccccc1C(=O)NCCNc1nc2cc(C)cc(C)c2cc1C#N	i	?	i	18.4µM	i	?
COc1ccc(NC(=O)C2=C(C)Nc3nc(SC)nn3C2c2cc(OC)ccc2OC)cc1 (stereo unspecified)	i	i	nt	i	nt	nt
CCCCN(C=O)c1c(CC)nc2c(OCC3CCCCC3)cccn12	i	21µM	nt	9.2µM	nt	i
Cc1cc(NC(=O)C(Cl)c2ccccc2)no1 (stereo unspecified)	i	7.31µM	i	?	i	-83.4
COc1cccc(/C=C2/SC(=S)N(CC(=O)NNC(=O)c3ccccc3OC)C2=O)c1	i	i	10µM	i	?	i
CC(Oc1ccc(Cl)cc1Cl)c1nc(-c2ccc(NC(=O)c3ccncc3)cc2)no1 (stereo unspecified)	i	15µM	?	8.2µM	13µM	i
N#Cc1ccccc1CSc1nc2ccsc2c(=O)n1Cc1ccccn1	i	?	?	?	?	i
CCNC(=O)C(=O)NCC(c1ccco1)S(=O)(=O)c1ccc(Cl)cc1 (stereo unspecified)	i	nt	nt	nt	nt	nt
CCOC(=O)c1ccc(NC(=S)Nc2ccccn2)cc1	i	?	3.16µM	14.6µM	i[0.365 µM]	i
CCOC(=O)C(=O)Nc1ccc(N(C)C(C)=O)cc1	i	nt	nt	nt	nt	nt
Nc1cccc(C(=O)c2ccncc2)c1	i	nt	nt	nt	nt	nt
N#Cc1cccc(COc2ccccc2C(N)=O)c1	i	nt	nt	nt	nt	nt
O=C(CCNc1cccc(Br)c1)c1cc2ccccc2o1	i	nt	nt	nt	nt	nt
COc1cc2c(ccc3cc(OC)c(OC)c(O)c32)cc1O	i	7.31µM	i	9.2µM	i	i
COc1ccc(/C=C(/NC(=O)c2ccc(OC)cc2)C(=O)NCCc2c[nH]c3ccccc23)cc1	i	i	i	i	i	i
CCOc1ccc2nc(N(CCCN(C)C)C(=O)c3ccc4c(c3)CCCC4)sc2c1	i	?	i	?	i	-58
O=C(NCCNc1ncccn1)Nc1ccc2c(c1)Cc1ccccc1-2	i	nt	nt	nt	nt	nt
Cn1c(=O)c2sccc2n2c(CCCC(=O)N3CCN(c4ccccc4F)CC3)nnc12	i	nt	nt	nt	nt	nt
O=C(CSc1ccc2c(c1)OCCCO2)Nc1ccc2c(c1)CCC2	i	nt	nt	nt	nt	nt
CN(C)c1ccc(N=Nc2ccccc2C(=O)OCC(=O)N2CCCC2)cc1	i	?	i	i	i	i
COc1cccc(C(=O)/C(=C/c2ccco2)c2nc3ccccc3o2)c1	i	nt	nt	nt	nt	nt
CCOC(=O)c1c(Nc2cccc(O)c2)nnc(-c2ccccc2)c1-c1ccccc1	i	?	nt	23.1µM	nt	nt
Cn1c(=O)c(C(=O)CCl)c(N)n(CC2CC2)c1=O	i	23µM	i	18µM	i	?
SMILES	LDHA inh	TDP1 cell CPT	RORgamma inh	DT40 TDP1 no CPT	VP16 counter	IL1B secr inh
CCCCN1CC(COCc2ccccc2)Oc2cccc(NCc3ccc(OC)cc3)c2S1(=O)=O (stereo unspecified)	i	?	nt	?	nt	i
COc1cccc2c1C(=O)c1c(O)c3c(c(O)c1C2=O)CC(O)(C(C)=O)CC3OC1CC(O)C(O)C(C)O1 (stereo unspecified)	i	1.2µM	nt	0.82µM	nt	-103
CC(=O)OCC(=O)[C@@]1(O)CCC2C3CCC4=CC(=O)CC[C@]4(C)C3[C@@H](O)C[C@@]21C (stereo partly specified)	nt	?	nt	i	nt	nt
CCn1cc(C(=O)O)c(=O)c2cnc(N3CCN(C(=S)Nc4ccccc4Cl)CC3)nc21	i	i	i	?	i	i
NC(=O)c1cc(Cl)ccc1OCC(=O)N1CCCCCC1	i	nt	nt	nt	nt	nt
CCOC(=O)CNCCC(=O)c1ccc(Br)cc1	i	5.8µM	i	6.51µM	?	?
COc1cc(CCC(=O)NCc2ccc3c(c2)CCN3C(=O)c2ccccc2)cc(OC)c1OC	i	i	nt	i	nt	nt
CC1CCCCN1c1nc2nnnn2c2sc3c(c12)CCN(Cc1ccccc1)C3 (stereo unspecified)	i	nt	nt	nt	nt	nt
CCOc1ccccc1NC(=O)/C(C#N)=C/c1c(C)nn(-c2ccccc2)c1Cl	i	?	i	?	i	-51
CCCCOc1ccc(C2=NC(c3cccs3)=Nc3ccc(CC)cc3N2)cc1	i	21µM	nt	?	nt	nt
O=C(Nc1ccc(F)c(Cl)c1)Nc1csc2ccccc12	i	5.17µM	?	3.66µM	?	-69.6
CCCc1cc(-c2n[nH]c(C(=O)OCC)c2-c2cscn2)c(O)cc1O	i	?	?	15µM	?	i
COc1cnc(CSc2ncccn2)cc1OCC(=O)N1CCCc2ccccc21	i	nt	nt	nt	nt	nt
COc1ccc(NC(=O)c2ccc3c(c2)CCC3)cc1	i	nt	nt	nt	nt	nt
O=C(CN1C(=O)NC2(CCCC2)C1=O)Nc1ccc(F)c([N+](=O)[O-])c1	i	i	i	?	i	-66.4
CO/N=C/C(=N\Nc1ccc(OC)cc1)C(=O)c1ccc(F)cc1	i	?	i	?	i	i
Cc1ccc(-c2cc(NC(=O)c3ccccc3)on2)cc1	i	i	i	i	i	i
OCC1(CCOc2ccccc2)CCN(Cc2ccc(OC(F)F)cc2)CC1	i	i	i	?	i	-90.6
CC[C@H](C)[C@@H](NC(=O)O[C@H]1C(=O)c2cc(OC)ccc2O[C@@H]1c1ccc(OC)c(Br)c1)C(=O)OC	nt	nt	i	nt	i	nt
O=C1N[C@H](Cc2ccccc2)COC(=O)[C@H](Cc2ccc(F)cc2)CC/C=C/C[C@@H]1CC(=O)N(CCO)Cc1ccccc1	i	10.3µM	nt	?	nt	-54.8
CC1=CC(C)(C)Nc2ccc(OC(=O)c3cccnc3)cc21	i	2.91µM	0.501µM	4.61µM	0.794µM	-98.4
CC(C)(CO)NC(=O)c1ccc(F)cc1	i	nt	nt	nt	nt	nt
Cc1oc2ncnc(N3CCCCC3)c2c1C(=O)N1CCN(c2ccc(Cl)cc2)CC1	i	i	nt	?	nt	nt
CC(/C=N/NC(=O)NC1CCCCC1)=C\c1ccccc1	i	20.6µM	i	20.6µM	i	?
CCOC(=O)c1cc2c(=O)n3ccccc3nc2n(CC2CCCO2)c1=NC(=O)c1ccc(OCC)cc1 (stereo unspecified)	i	6.5µM	nt	5.8µM	nt	nt
CC(=O)Nc1ccc(-c2nc(-c3ccc4c(c3)CCC4)cs2)cc1	i	nt	nt	nt	nt	nt
O=C(OCc1cccc2ccccc12)c1cc(=O)c2ccccc2o1	i	nt	nt	nt	nt	nt
